ELG1 genotoxic: qHTS screen for small molecules that induce genotoxicity in human embryonic kidney (HEK293T) cells expressing luciferase-tagged ELG1; Potency, µM (highest dose often 46 µM), without a hit: top-dose activity change, positive = activation, actives largely listed as activators; HEK293T ELG1-luciferase reporter, luminescence, 16 h; 330,000 compounds, 1.3% hits; note: % of control where 0% means no effect; nearly all actives have a fitted effect of over 60% in size
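ELG1-luciferase HEK293T cells, 2,000/well; compound pinned in; 16 hr, 37 °C, 5% CO2; ONE-Glo, 30 min RT; luminescence on CCD imager.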
NPC1 promoter act: qHTS Assay for NPC1 Promoter Activators; Potency, µM (series often up to 9.22 µM), for the others: top-dose activation, most hits filed as activators; AID 485313, 2010; Huh7 NPC1 promoter luciferase reporter, 24 h; 320,000 compounds, 2.4% hits; note: % of control where 0% means no effect; nearly all actives have a fitted effect of over 60% in size
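Stably transfected Huh7 (NPC1 promoter→luciferase), 1500 cells/well in Opti-MEM + 10% FBS, 2 h settle, then compound 24 h at 37 °C. Luminescence after 10 min with Amplite reagent.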
FLuc counter: qHTS profiling assay for firefly luciferase inhibitor/activator using purifed enzyme and Km concentrations of substrates (counterscreen for miR-21 project) | Luciferin 4-monooxygenase (Photinus pyralis), P08659 | purified FLuc, Km substrates, luminescence inhibition | Potency, µM (highest dose often 57.5 µM), for inactives: at the highest dose activity change, negative = inhibition, most hits filed as inhibitors | 360,000 compounds, 6.9% hits;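 note: plate controls were vehicle for no effect and reference inhibitor for full effect; nearly all actives have a fitted effect of over 55% in size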
Target sequence (P08659 whole entry, looked up): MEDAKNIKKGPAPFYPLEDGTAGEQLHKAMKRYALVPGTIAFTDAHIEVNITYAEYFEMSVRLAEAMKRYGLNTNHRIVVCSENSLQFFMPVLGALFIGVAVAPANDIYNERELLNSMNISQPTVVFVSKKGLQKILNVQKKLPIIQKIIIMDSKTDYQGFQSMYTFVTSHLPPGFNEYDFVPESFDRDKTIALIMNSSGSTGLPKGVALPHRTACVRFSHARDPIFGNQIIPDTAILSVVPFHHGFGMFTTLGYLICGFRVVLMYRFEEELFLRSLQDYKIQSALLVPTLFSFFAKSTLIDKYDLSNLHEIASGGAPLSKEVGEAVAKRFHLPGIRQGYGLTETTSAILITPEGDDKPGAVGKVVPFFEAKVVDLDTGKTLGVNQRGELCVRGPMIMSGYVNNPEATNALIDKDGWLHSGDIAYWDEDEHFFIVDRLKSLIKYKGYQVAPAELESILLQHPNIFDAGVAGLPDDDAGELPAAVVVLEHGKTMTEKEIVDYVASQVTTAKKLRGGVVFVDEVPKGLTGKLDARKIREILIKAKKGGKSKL
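Purified P. pyralis luciferase (10nM final) with 10uM D-luciferin and 10uM ATP (Km levels) in 50mM Tris acetate pH 7.5, 10mM Mg acetate, 0.01% Tween-20, 0.05% BSA; qHTS 6-point titration, ~60 µM downward; luminescence read.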
SMN2 splice up: qHTS Assay for Enhancers of SMN2 Splice Variant Expression; HEK293 SMN2-luciferase splicing reporter, luminescence, 30-36 h; Potency, µM (doses to about 46.1 µM), inactives show at the top dose activity change, positive = activation, hits mostly activators; 210,000 compounds, 2.8% hits; note: % of control where 0% means no effect; nearly all actives have a fitted effect of over 55% in size
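qHTS luciferase splicing reporter: luminescence rises when SMN2 exon 7 is included in transfected HEK293 cells. Compound exposure lasted 30-36 h at 37C, with 4.5 mM final sodium butyrate as control, followed by a ONE-Glo read.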
KinaseGlo FLuc: Counterscreen for Luciferase (Kinase-Glo TM) Inhibition | Kinase-Glo luciferase, ATP luminescence, 8 min | 200,000 compounds, 0.28% hits | Potency, µM (top dose mostly 38.3 µM), inactives show top-dose activity change, negative = inhibition, most hits filed as inhibitors; note: % is set by controls: 0 for no effect and ±100 for the full control effect; nearly all actives have a fitted effect of over 60% in size
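Recombinant Kinase-Glo luciferase, 10 uM ATP (linear range), luciferin; imidazole pH 7.2 / KCl / MgCl2 / Tween / BSA buffer; 8 min RT; luminescence.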
Rab9 prom act: qHTS Assay for Rab9 Promoter Activators; 320,000 compounds, 2.8% hits; Potency, µM (titrated, usually from 9.22 µM), inactives show at the highest dose activation, negative = inhibition, actives largely listed as activators; Huh7 Rab9 promoter-luciferase reporter, luminescence, 24 h; note: % of control where 0% means no effect; nearly all actives have a fitted effect of over 60% in size
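Measured in stably transfected Huh7 cells bearing a Rab9 promoter–luciferase construct: 24 h compound treatment at 37 °C, followed by luminescence detection.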
An asterisk follows results filed as active; ? = inconclusive; / = no result shown; [ ] = another dose, or the depositor's remark. Hits are enriched below; roughly 7.4% of the tested compounds scored in any of these assays. Calls come from the whole dose curve; as a rule, active = well fitted curve in the direction sought with a large enough effect; inconclusive = small, poorly fitted or top-dose-only effect, or another doubt; inactive = no such curve, though single readings can be large; an effect the other way counts as inactive or inconclusive. Potency is the fitted concentration of half-maximal effect.

SMILES | ELG1 genotoxic | NPC1 promoter act | FLuc counter | SMN2 splice up | KinaseGlo FLuc | Rab9 prom act
CCOc1ccc(C(=O)Nc2ccc3[nH]ncc3c2)cc1 | 13% | 1.3µM* | 1.3µM* | / | / | 1.4µM*
Cc1ccc(N=C2CCCN2Cc2ccccc2)c(C#N)c1 | -1% | 3% | 24µM* | -3% | 3% | 13%
Oc1ccc(-c2csc(-c3cccnc3)n2)c(O)c1 | ? | ? | 3µM* | ? | -1% | ?
COc1ccccc1CC(NC(C)=O)C(=O)NC1CCN(C(=O)c2ccc(C)cc2)CC1 (centres undefined) | 0% | 2% | 0% | / | / | 5%
O=c1c2ccccc2nc(-c2ccco2)n1Cc1ccccc1 | / | / | 13µM* | ? | -20% | /
COc1ccc(C(=O)NCC(=O)c2ccccc2)cc1 | 9.2µM* | 2.8µM* | 12µM* | / | / | 3.5µM*
COc1ccc(-c2nnc(SCC(=O)c3ccc(O)cc3O)o2)cc1 | ? | 15% | ? | / | / | -1%
COc1ccc(CCn2c(=O)c3cccnc3n(CC(=O)Nc3cccc(C)c3)c2=O)cc1OC | / | / | -2% | -7% | / | /
Cc1ccc(NC(=O)Cn2nnc3ccccc32)cc1 | ? | ? | 17µM* | / | 0% | 3.5µM*
O=C(N/N=C/c1ccccc1F)c1cccc(NC(=O)c2ccccc2Cl)c1 | 7% | 19% | 13µM* | / | / | 17%
CC(C)Cc1cc(C(=O)Nc2cccnc2)no1 | 10µM* | 0% | 5.4µM* | -4% | -23% | ?
O=[N+]([O-])c1ccc(O)c(-c2nn[nH]n2)c1 | ? | 13% | 27µM* | -3% | -1% | 27%
O=C(COC(=O)c1ccccc1)Nc1ncc([N+](=O)[O-])s1 | -2% | / | / | / | / | /
CCOC(=O)/C(C#N)=C\C=C1C=CN(C)C=C1 | ? | 2.5µM* | 9.5µM* | 16µM* | -4% | 3.5µM*
Cn1cc(C=C2C(=O)Nc3cccnc32)c2ccccc21 | / | / | / | / | -1%[39.9 µM] | /
Cc1cc(C)cc(C(=O)NCCC(=O)N2CCC3(CC2)NCCc2[nH]cnc23)c1 | 3% | -13% | -1% | / | / | 17%
O=C(NC1CCCCC1)[C@H](O)[C@@H](O)C(=O)NC1CCCCC1 | 1% | -1% | 7% | 8% | -4% | -6%
CCc1ccc(Nc2cc(C)nc3nc(C)nn23)cc1 | 1% | 0% | 0% | -9% | 14% | 3%
COc1ccc(-c2cc3c(=O)n(CC(=O)NCCCc4ccccc4)ncn3n2)cc1 | ? | 2.8µM* | ? | / | / | 4µM*
O=C(Nc1ccc2oc(-c3ccccc3)nc2c1)c1ccco1 | ? | 1.8µM* | 4.8µM* | 13µM* | -1% | 2.5µM*
c1ccc(Nc2scc(-c3ccccc3)[n+]2Cc2ccco2)cc1 | ? | -4% | 17µM* | -7% | 1% | ?
CCOC(=O)/C(C#N)=C/c1ccc(SC)cc1 | 4% | 9% | 13µM* | -24% | -2% | -3%
CC(C)c1cccc2nc3c(c(C(C)(C)C)c12)Cn1c-3cccc1=O | / | / | / | -5% | -1% | /
CS(=O)(=O)NCCNc1ccc(C(F)(F)F)cc1[N+](=O)[O-] | 0% | -2% | 1% | 2% | 0% | -7%
COCC(C)NC(=O)CSc1ncnc2sc(-c3ccccc3)cc12 (centres undefined) | -7% | -3% | ? | / | / | -3%
COc1ccc(NC(=O)c2csc(Cc3ccc(Cl)cc3)n2)cc1 | -1% | 1% | 24µM* | -23% | 0% | -12%
O=c1c(-c2ccc(O)cc2)coc2cc(O)cc(O)c12 | 16µM* | 5.8µM* | 21µM* | 25µM* | -11% | 13µM*

Source: PubChem BioAssay (National Center for Advancing Translational Sciences (NCATS))
